Data reported in PubChem BioAssay.
Activity calls are given as the source filed them.

Columns and labels:
[1] = small molecules captured by biotinylated probe aFSTL3 – biochemical, small-molecule microarray, fluorescence 635/667, stem cell growth factor project, primary screen (AID 1064); conditions: higher = more signal;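 also: measures binding of the biotinylated anti-FSTL3 antibody to printed compounds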
[2] = binders from COS7 lysate, DM2A8 probe, primary screen, torsin A project, cell lysate, small-molecule microarray, fluorescence 635/667 (AID 1065); conditions: higher = more signal, COS7 lysate expressing mutant human TOR1A
[3] = small molecules captured by biotinylated probe aFGF2 – biochemical, small-molecule microarray, fluorescence 635/667, stem cell growth factor project, primary screen (AID 1067); conditions: higher = more signal;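 also: measures binding of biotinylated aFGF2 protein to printed compounds on slides; z-score merges feature fluorescence and signal-to-noise across triplicate slides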
[4] = small molecules captured by biotinylated probe aFGF10 – biochemical, small-molecule microarray, fluorescence 635/667, stem cell growth factor project, primary screen (AID 1071); conditions: higher = more signal;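 also: score merges 667 nm spot intensity and signal to noise from triplicate slides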
[5] = biological target: Neurogenic locus notch homolog protein 2 (Homo sapiens) (UniProt Q04721); assay: small molecules binding Notch2 protein – biochemical, small-molecule microarray, 635 nm fluorescence, stem cell growth factors, primary screen (AID 1073); conditions: higher = more signal
[6] = biological target: Pro-neuregulin-1, membrane-bound isoform (Homo sapiens) (UniProt Q02297); assay: small molecules binding neuregulin-1 protein – biochemical, small-molecule microarray, fluorescence 635/667, psychiatric disease protein project, primary screen (AID 1075); conditions: NRG1 binding, 635 nm fluorescence, higher = more signal;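 also: score combines 667 nm spot fluorescence with signal to noise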
Pro-neuregulin-1, membrane-bound isoform (Homo sapiens), sequence (Q02297 whole entry, looked up, the tested form may be a part, canonical isoform): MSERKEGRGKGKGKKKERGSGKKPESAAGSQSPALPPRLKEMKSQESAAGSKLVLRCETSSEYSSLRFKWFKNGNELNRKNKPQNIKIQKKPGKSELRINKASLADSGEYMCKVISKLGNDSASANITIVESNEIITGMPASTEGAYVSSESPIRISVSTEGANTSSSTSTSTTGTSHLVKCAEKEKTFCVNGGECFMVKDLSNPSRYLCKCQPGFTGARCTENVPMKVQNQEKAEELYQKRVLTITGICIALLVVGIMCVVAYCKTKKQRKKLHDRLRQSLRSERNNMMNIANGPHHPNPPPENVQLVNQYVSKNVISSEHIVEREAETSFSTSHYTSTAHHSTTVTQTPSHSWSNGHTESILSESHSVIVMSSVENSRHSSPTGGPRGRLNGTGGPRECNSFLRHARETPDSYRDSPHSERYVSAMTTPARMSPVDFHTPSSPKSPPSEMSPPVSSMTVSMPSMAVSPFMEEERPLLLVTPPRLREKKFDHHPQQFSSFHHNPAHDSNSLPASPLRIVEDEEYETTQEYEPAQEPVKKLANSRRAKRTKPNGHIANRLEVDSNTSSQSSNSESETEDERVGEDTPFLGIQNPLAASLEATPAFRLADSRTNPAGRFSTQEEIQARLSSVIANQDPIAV

[7] = test system: Neuregulin-1 EGF-like domain; assay: small molecules binding NRG1 EGF domain – biochemical, small-molecule microarray, 635 nm fluorescence, primary screen (AID 1081); conditions: higher = more signal;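 also: binding of the protein to compounds printed on small-molecule microarray slides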
[8] = FRG1 expression reporter modulators in myotubes – cell-based, C2C12 myotubes, firefly/Renilla luciferase, luminescence, FRG1 inhibition for FSHD, primary screen (AID 1084); conditions: FRG1 promoter luciferase, higher = more signal, called active from +8 up or from −8 down
[9] = small molecules captured by biotinylated probe aFST – biochemical, small-molecule microarray, fluorescence 635/667, stem cell growth factor project, primary screen (AID 1086); conditions: higher = more signal;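 also: score merges 667 nm fluorescence with signal-to-noise of each printed compound spot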
[10] = binders of probe aHhip on microarray, primary screen, stem cell growth factor project, biochemical, small-molecule microarray, fluorescence 635/667 (AID 1087); conditions: higher = more signal;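 also: score merges spot fluorescence at 667nm with spot signal to noise ratio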
[11] = test system: PRMT1 (protein arginine N-methyltransferase 1); assay: small molecules binding arginine methyltransferase PRMT1 – biochemical, small-molecule microarray, 635 nm fluorescence, primary screen (AID 1088); conditions: higher = more signal;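 also: binding of Prmt1 protein to compounds spotted on small-molecule microarray slides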
[12] = growth effects on S. cerevisiae YJM789 – YJM789 clinical isolate, OD600, 24 h, basal, primary screen (AID 1089); conditions: higher = more signal, called active from +8 up or from −8 down;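 also: growth of clinical yeast isolate S. cerevisiae YJM 789 seeded 1000 cells per well; test concentration not given here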
[13] = S. pombe growth modifiers, basal conditions – strain 972, OD600, 24 h, no modulator, primary screen (AID 1090);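 also: basal condition with compound alone and no growth modifier present; test concentration not given here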; conditions: S. pombe 972 growth, higher = more signal, called active from +8 up or from −8 down
[14] = budding yeast growth modifiers under rapamycin – strain BY4716, OD600, 96 h, primary screen (AID 1091); also: test concentration not given here; conditions: S. cerevisiae BY4716 + rapamycin, higher = more signal, called active from +8 up or from −8 down
[15] = biological target: Torsin-1A-interacting protein 2 (Homo sapiens) (UniProt Q8NFQ8); assay: small molecules binding lysate-expressed LULL1 – cell lysate, human LULL1 lysate, 635/667 nm fluorescence, primary screen (AID 1092); conditions: small-molecule microarray, hLULL1 lysate binding, 635 nm fluorescence; higher = more signal;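 also: probe is lysate of COS7 cells overexpressing human LULL1; score merges per-feature 667 nm fluorescence with signal-to-noise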
Torsin-1A-interacting protein 2 (Homo sapiens), sequence (Q8NFQ8 whole entry, looked up): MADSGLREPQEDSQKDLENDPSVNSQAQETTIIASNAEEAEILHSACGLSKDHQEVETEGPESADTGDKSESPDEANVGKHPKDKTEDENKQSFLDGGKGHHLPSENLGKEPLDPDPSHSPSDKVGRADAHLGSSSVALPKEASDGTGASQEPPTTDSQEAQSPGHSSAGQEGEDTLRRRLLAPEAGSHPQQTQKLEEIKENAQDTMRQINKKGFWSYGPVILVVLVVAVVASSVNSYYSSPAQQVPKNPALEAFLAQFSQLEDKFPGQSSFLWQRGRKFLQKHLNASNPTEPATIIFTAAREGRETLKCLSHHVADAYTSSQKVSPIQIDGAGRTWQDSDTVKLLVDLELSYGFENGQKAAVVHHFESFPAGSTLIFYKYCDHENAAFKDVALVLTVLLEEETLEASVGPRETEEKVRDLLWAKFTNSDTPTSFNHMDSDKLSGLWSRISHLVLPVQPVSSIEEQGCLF

[16] = optical density change of DRC41 E. coli – strain DRC41, OD650, 24 h, E. coli filamentation project, primary screen (AID 1093);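 also: MC1000 strain lacking acrAB efflux and sulA so SOS filamentation is blocked; test concentration not given here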; conditions: E. coli DRC41 growth, higher = more signal, called active from +8 up or from −8 down
[17] = probe aLefty2 binding to arrayed compounds – biochemical, biotinylated probe, 635/667 nm fluorescence, primary screen (AID 1094); conditions: small-molecule microarray, higher = more signal;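 also: score merges spot fluorescence near 667 nm with spot signal-to-noise ratio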
[18] = test system: Noggin (protein binding on small-molecule microarray); assay: small molecules binding Noggin protein – biochemical, 635/667 nm fluorescence, primary screen (AID 1095); conditions: 635 nm fluorescence, higher = more signal;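 also: score merges 667 nm feature fluorescence with signal to noise over triplicate slides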
[19] = biological target: Neurogenic locus notch homolog protein 3 (Homo sapiens) (UniProt Q9UM47); assay: small molecules binding NOTCH3 protein – biochemical, 635/667 nm fluorescence, primary screen (AID 1096); conditions: small-molecule microarray, 635 nm fluorescence, higher = more signal
Neurogenic locus notch homolog protein 3 (Homo sapiens), sequence (Q9UM47 whole entry, looked up): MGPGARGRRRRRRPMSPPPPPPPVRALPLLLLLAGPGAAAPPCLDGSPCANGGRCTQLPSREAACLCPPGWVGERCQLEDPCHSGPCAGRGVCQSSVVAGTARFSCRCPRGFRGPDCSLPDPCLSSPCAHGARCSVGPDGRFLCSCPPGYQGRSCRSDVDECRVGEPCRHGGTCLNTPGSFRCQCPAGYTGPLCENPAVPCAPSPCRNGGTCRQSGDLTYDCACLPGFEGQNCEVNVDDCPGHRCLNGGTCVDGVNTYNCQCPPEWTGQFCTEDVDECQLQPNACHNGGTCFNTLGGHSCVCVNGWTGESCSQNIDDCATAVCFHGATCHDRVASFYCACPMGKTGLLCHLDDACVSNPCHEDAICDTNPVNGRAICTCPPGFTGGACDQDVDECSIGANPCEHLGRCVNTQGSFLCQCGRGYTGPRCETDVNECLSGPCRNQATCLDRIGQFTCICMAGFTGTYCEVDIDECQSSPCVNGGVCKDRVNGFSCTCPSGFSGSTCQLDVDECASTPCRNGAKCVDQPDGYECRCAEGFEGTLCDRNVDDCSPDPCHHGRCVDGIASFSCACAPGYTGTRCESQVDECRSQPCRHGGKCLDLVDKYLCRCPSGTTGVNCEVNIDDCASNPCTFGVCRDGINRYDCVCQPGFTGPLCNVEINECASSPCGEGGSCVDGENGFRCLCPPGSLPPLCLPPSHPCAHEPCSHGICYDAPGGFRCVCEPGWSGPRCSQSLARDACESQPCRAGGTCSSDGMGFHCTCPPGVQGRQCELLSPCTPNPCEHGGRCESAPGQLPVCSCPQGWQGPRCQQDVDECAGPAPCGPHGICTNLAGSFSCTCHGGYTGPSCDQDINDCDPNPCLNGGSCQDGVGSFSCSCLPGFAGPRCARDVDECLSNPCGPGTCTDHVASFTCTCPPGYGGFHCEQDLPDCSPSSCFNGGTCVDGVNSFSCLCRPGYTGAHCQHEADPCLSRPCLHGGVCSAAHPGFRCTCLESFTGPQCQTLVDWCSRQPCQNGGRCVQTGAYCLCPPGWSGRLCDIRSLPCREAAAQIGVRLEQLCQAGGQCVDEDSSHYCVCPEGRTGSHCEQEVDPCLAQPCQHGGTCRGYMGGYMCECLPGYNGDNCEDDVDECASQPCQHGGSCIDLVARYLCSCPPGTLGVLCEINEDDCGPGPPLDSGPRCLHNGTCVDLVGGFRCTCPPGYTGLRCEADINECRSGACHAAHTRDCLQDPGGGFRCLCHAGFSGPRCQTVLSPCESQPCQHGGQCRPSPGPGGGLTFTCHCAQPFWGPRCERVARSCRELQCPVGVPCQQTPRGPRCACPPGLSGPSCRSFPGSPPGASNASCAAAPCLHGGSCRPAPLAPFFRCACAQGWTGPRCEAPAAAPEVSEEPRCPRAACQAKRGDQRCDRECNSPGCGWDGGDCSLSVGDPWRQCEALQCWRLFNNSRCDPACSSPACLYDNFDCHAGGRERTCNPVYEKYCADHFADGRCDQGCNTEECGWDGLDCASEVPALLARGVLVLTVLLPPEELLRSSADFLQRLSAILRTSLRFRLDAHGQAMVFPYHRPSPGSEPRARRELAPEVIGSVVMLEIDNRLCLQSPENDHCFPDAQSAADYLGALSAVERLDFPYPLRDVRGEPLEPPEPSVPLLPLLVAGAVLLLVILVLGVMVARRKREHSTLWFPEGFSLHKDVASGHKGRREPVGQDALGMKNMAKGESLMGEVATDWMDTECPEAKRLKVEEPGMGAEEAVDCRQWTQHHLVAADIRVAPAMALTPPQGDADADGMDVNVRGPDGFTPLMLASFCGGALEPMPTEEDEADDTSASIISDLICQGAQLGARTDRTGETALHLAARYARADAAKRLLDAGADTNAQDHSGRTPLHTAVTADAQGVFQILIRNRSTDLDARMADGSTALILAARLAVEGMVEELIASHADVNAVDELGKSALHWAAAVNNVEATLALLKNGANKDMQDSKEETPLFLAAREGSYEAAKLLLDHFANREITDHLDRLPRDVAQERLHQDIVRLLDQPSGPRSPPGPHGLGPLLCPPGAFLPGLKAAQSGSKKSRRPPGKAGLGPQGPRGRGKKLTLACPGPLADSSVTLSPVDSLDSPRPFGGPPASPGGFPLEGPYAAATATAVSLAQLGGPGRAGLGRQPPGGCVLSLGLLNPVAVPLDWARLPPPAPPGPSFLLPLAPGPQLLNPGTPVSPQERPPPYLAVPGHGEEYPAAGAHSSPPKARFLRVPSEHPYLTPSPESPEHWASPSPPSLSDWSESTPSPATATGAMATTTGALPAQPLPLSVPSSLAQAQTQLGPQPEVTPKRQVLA

[20] = probe aEGFR binding to arrayed compounds – biochemical, biotinylated probe, 635/667 nm fluorescence, primary screen (AID 1097); conditions: small-molecule microarray, higher = more signal;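 also: probe is a biotinylated anti-EGFR antibody binding compounds printed on slides; score combines fluorescence near 667 nm and signal to noise of each spot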

Compound	composite z-score [1]	composite z-score [2]	composite z-score [3]	composite z-score [4]	composite z-score [5]	composite z-score [6]	composite z-score [7]	z-score [8]	composite z-score [9]	composite z-score [10]	composite z-score [11]	z-score [12]	z-score [13]	z-score [14]	composite z-score [15]	z-score [16]	composite z-score [17]	composite z-score [18]	composite z-score [19]	composite z-score [20]
C=CCC(OC(C)=O)[C@@H]1[C@@H](N(Cc2cc3ccccc3o2)C(=O)c2ccc(-c3ccccc3)cc2)c2cc(OCCCO)ccc2N1C(=O)c1ccc2ccccc2n1 (stereo not given in full)	-0.128	-0.0562	-0.128	0.0599	-0.234	0.0289	-0.464	-1.47 (inactive)	0.268	0.417	-0.766	0.806 (inactive)	0.0887 (inactive)	1.16 (inactive)	0.607	0.859 (inactive)	-0.072	0.0917	-0.781	-0.0151
COCCOC(=O)N1C(=O)[C@@]2(c3cc(C#CCCO)ccc31)[C@H](C(=O)N1CCN(c3ncccn3)CC1)[C@H]1C(=O)O[C@H](c3ccccc3)[C@H](c3ccccc3)N1[C@@H]2c1ccc(O)cc1	-0.782	0.219	0.0243	0.534	0.376	0.926	1.24	-1.3 (inactive)	-0.3	-0.367	1.54	0.114 (inactive)	-0.161 (inactive)	1.63 (inactive)	2.04	1.49 (inactive)	-0.299	0.865	0.945	-0.219
C=CCOC(=O)[C@H]1[C@@H]2C(=O)O[C@@H](c3ccccc3)[C@@H](c3ccccc3)N2[C@@H](c2ccc(OCCOC(=O)[C@@H]3C[C@@H]4C(=O)N[C@@H](Cc5ccccc5)C(=O)N4[C@@H]3c3ccc(O)cc3)cc2)[C@]12C(=O)Nc1ccccc12	-0.372	0.268	-0.0713	0.278	0.217	0.403	1.21	0.503 (inactive)	-0.121	-0.0645	1.55	0.455 (inactive)	-0.113 (inactive)	3.75 (inactive)	2.13	0.0664 (inactive)	-0.151	1.65	0.758	-0.0929
CCOC(=O)C[C@H]1[C@H](OC(=O)c2ccc(-c3ccccc3)cc2)[C@@H](NC(=O)c2ccc3ccccc3c2)c2cc(OCCCO)ccc2N1C(=O)c1ccccc1	-0.211	-0.0761	-0.0692	0.557	0.736	-0.0077	0.627	-0.182 (inactive)	0.412	-0.0115	0.712	0.806 (inactive)	1.17 (inactive)	1.26 (inactive)	1.69	-1.1 (inactive)	-0.141	0.382	0.842	0.0914
CCN(CC)c1ccc(N2CC=CC34O[C@@H]5C=CCOC(=O)[C@@H]5[C@H]3C(=O)N(CCO)[C@@H]4C2=O)cc1 (stereo not given in full)	0.73	-0.0324	-0.144	-1.03	-1.51	-0.0687	0.504	0.737 (inactive)	-0.568	-0.353	-0.503	0.907 (inactive)	-1.02 (inactive)	-0.108 (inactive)	0.174	1.47 (inactive)	-0.0041	-1.35	-0.373	-0.334
O=C(NCC(F)(F)F)[C@@H]1c2ccccc2C(=O)N(CC23CC4CC(CC(C4)C2)C3)[C@H]1c1ccc(CO)cc1	-0.473	0.371	-0.0549	0.353	0.958	0.553	1.21	-3.95 (inactive)	0.195	-0.0776	1.54	-3.48 (inactive)	-1.94 (inactive)	-1.47 (inactive)	1.81	1.37 (inactive)	-0.129	1.14	1.1	-0.0902
COc1ccc([Si](C)(C)[C@@H]2[C@@H](CCO)O[C@]3(C(=O)N(Cc4ccccc4)c4ccc(N5C(=O)c6ccccc6Oc6ccccc65)cc43)[C@H]2C)cc1	-0.0276	-0.662	-0.0962	0.379	-0.236	0.992	0.671	0.816 (inactive)	-0.089	-0.284	0.182	1.32 (inactive)	0.381 (inactive)	8.27 (active)	1.21	1.13 (inactive)	-0.136	0.245	0.057	-0.19
COCCOC(=O)N1C(=O)[C@@]2(c3cc(C#CCC(C(=O)OC)C(=O)OC)ccc31)[C@H](C(=O)N1CCCCCCC1)[C@H]1C(=O)O[C@H](c3ccccc3)[C@H](c3ccccc3)N1[C@@H]2c1ccccc1OCCO	3.92	1.8	0.825	0.481	1.39	0.811	1.12	0.158 (inactive)	3.34	2.72	1.56	0.917 (inactive)	-1.08 (inactive)	3.51 (inactive)	2.88	0.858 (inactive)	1.82	1.82	1.14	1.06
C=CC[C@]1(C(=O)OC)N=C(c2ccc(OCCCO)cc2)O[C@H]1c1ccccc1N=[N+]=[N-]	0.638	0.402	0.288	1.13	1.42	1.5	1.4	3.21 (inactive)	1.03	0.33	1.54	-0.747 (inactive)	-0.652 (inactive)	1.35 (inactive)	3.36	-0.225 (inactive)	0.529	1.41	1.08	0.686
COc1cccc(C[C@H]2C[C@@H](CO[Si](C(C)C)(C(C)C)C(C)C)N3C(=O)[C@@]4(C(C)=O)O[C@@]23[C@@H]2C(=O)N(C)C(=O)[C@@H]24)c1	-0.43	0.199	-0.0697	0.933	1.16	1.01	0.93	-1.14 (inactive)	0.307	0.113	1.56	0.368 (inactive)	0.827 (inactive)	1.6 (inactive)	0.189	-0.929 (inactive)	-0.105	0.456	1.16	0.127
C=CCC(OC(C)=O)[C@@H]1[C@@H](N(Cc2ccc(-c3cccc(C(F)(F)F)c3)o2)C(=O)Cc2ccc(F)cc2)c2cc(OCCCO)ccc2N1C(=O)c1ccc2ccccc2n1 (stereo not given in full)	-0.019	0.193	-0.106	-0.321	-0.848	-0.114	-0.533	0.01 (inactive)	0.0974	0.235	-1.08	-0.203 (inactive)	0.15 (inactive)	-0.522 (inactive)	-0.452	-1.08 (inactive)	-0.0415	-0.436	-0.768	-0.157
